The results in this text go back to the supplement of paper PMC3334620.

In all, about 33,000 sequences were measured (“E-score (-0.5 to 0.5)”: median about -0.016, highest 2% from about 0.32 on). For the sample, the highest values were picked, then their nearest neighbours and some sequences at random.

This assay has as its target T1, Stp1 (UniProt B3LFK1).
T1 sequence: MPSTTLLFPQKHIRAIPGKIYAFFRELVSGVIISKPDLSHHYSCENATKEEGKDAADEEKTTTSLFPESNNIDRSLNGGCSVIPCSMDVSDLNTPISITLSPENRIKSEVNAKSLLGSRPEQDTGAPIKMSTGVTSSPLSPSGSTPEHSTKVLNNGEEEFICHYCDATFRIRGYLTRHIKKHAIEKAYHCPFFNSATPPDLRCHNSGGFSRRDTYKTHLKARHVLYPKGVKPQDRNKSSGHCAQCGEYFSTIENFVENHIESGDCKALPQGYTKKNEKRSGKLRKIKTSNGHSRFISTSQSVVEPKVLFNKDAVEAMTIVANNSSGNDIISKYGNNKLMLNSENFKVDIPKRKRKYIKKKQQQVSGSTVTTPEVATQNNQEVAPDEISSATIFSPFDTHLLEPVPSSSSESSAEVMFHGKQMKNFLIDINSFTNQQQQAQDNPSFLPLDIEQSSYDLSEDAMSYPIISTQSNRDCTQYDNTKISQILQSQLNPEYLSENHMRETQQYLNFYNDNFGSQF
Kind of assay: PBM E-score (8-mer binding enrichment) (E-score (-0.5 to 0.5)); higher = stronger / more preferred TF binding. Conditions: protein concentration: 200 nM; construct: GST-full length. Here is the method: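 Universal 'all 10-mer' protein binding microarrays (Agilent AMADID 015681) probed with GST-tagged S. cerevisiae TFs (full-length or DBD) made by in vitro transcription/translation (PURExpress), about 100-200 nM. Bound TF was detected with fluorescent anti-GST. Each ungapped 8-mer (which stands for itself and its reverse complement) is scored by the PBM enrichment score (E-score), a modified Wilcoxon-Mann-Whitney statistic from -0.5 to +0.5, computed with the Universal PBM Analysis Suite. Scale: above 0.35 generally sequence-specific binding.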
As for AGGCACCG, the “PBM E-score” value is 0.272. Regarding GCGGCACC, the “PBM E-score” value came to 0.477.

Regarding AGTATTCG, the “PBM E-score” value turned out to be 0.0476. To AGCCGCTA belongs 0.119. With CTGCTGCA the figure was -0.169; with CGGCATGC, 0.338; with GCGGCAAA, 0.383. To ACTTAGAA belongs 0.0195; to CTAGACGA, 0.105. As for ACGCCGTA, the “PBM E-score” value was found to be 0.471. To ACAGCGCC belongs 0.249. On to ATGCCGAC, for which the “PBM E-score” value was 0.0658. Turning to CACCACGA, the “PBM E-score” value amounted to -0.0238. With ATAAACAT the figure was 0.222; with ACCTATGG, -0.0452; with AGAACATA, 0.00125. With TGCGGCAA the figure was 0.412; with AGCGCCCG, -0.00709. Regarding CATACTTC, the “PBM E-score” value is -0.12. With AAGAGCCT the figure was 0.134. Take CCGCCGGC: the “PBM E-score” value came to 0.165. With CGCTAAAG the figure was 0.0823; with CCCGTGGC, 0.046.

Take AAAGGCTG: the “PBM E-score” value stood at -0.102. To CCTACTGC belongs 0.107; to GCTATCCA, -0.0017.

As to AGTGCCAA, the “PBM E-score” value stood at -0.0972. Consider CATACGGG, for which the “PBM E-score” value is 0.224. In the case of ATGTGCCC, the “PBM E-score” value is 0.0678.

On to GAAGCCGC, for which the “PBM E-score” value came out at 0.393. To AGCGCGGG belongs 0.098; to CGGAGGAA, -0.229; to AGCGCCTG, -0.0292. To CGGCTCCA belongs 0.425. To ACTACTGA belongs -0.0374.

AGGGCGTC: the “PBM E-score” value was determined as 0.131. With CAGGCGGC the figure was 0.3; with CCCTGATC, -0.255; with AGTTTGGA, 0.0815.

As for CGTCACGA, the “PBM E-score” value was 0.0354.

As to ACTGCGGC, the “PBM E-score” value worked out at 0.381. To ACAAAGTG belongs -0.0329; to AGGGCTCA, -0.101. As for TACTGTAA, the “PBM E-score” value is 0.021. With CACAGCCG the figure was 0.327; with GGGGCCCC, -0.2. To CGCCGCTC belongs 0.434.

Consider GGCATTAA, for which the “PBM E-score” value worked out at 0.319.

On to CGGCATAC, for which the “PBM E-score” value amounted to 0.27. On to CCACCTGC, for which the “PBM E-score” value was found to be -0.021.

In the case of ATGCCATA, the “PBM E-score” value is 0.117. CGGCGCCC: the “PBM E-score” value turned out to be 0.38. With AATGCCGC the figure was 0.465. In the case of ACTATTCC, the “PBM E-score” value turned out to be 0.0191. To AAAAGGCA belongs 0.359; to ACGGTCTC, -0.041. To GGGCGTTA belongs 0.206. With AATGCCGT the figure was 0.485; with CATTGCCA, -0.0509. For the sequence CACCTATG, the “PBM E-score” value was -0.108. In the case of CGCGCGCG, the “PBM E-score” value is 0.405. Consider GCACGAAC, for which the “PBM E-score” value worked out at 0.101. With ACTCTGAG, the “PBM E-score” value is -0.046. With CCGCACGC the figure was 0.323; with AACTCTAA, -0.00844.

ACCAAGTG: the “PBM E-score” value was -0.0911. With GCAAGCTA the figure was -0.0537. Take AGGGCGGC: the “PBM E-score” value was 0.14. To AAGTCCCG belongs -0.145; to GCCACGGC, 0.469; to AGCCTCGC, 0.0691. For the sequence ACCGCGCG, the “PBM E-score” value is 0.209.

Turning to GCGGCTCC, the “PBM E-score” value stood at 0.315. For the sequence AGCCGCCC, the “PBM E-score” value is 0.11. With GCGTGCCC the figure was 0.0203.

Consider ATGGGAAC, for which the “PBM E-score” value was determined as -0.132. With ATAACCCC the figure was -0.223; with AAGCGGGT, -0.0561; with CGCGGAGA, 0.109. Take AAGCGGAT: the “PBM E-score” value was -0.0611. To GAAAAGGC belongs 0.145. To AGCGCCGG belongs 0.174. To ATGAGGCA belongs 0.332. On to ATGGCTCG, for which the “PBM E-score” value worked out at -0.0567.

In the case of GGGCGGGA, the “PBM E-score” value was determined as -0.11. Consider ACCGCCCC, for which the “PBM E-score” value was -0.144.

Turning to CTCGCGGC, the “PBM E-score” value was 0.334.
